# Measured values as given in the supplement of paper PMC3334620.
# Over roughly 33,000 sequences, “E-score (-0.5 to 0.5)” has its median near -0.016; the highest 2% begin near 0.32. This is one part of a sample in which the highest values are shown more often than they occur.
# Target: T1, Stp1 (UniProt B3LFK1)
# T1 sequence: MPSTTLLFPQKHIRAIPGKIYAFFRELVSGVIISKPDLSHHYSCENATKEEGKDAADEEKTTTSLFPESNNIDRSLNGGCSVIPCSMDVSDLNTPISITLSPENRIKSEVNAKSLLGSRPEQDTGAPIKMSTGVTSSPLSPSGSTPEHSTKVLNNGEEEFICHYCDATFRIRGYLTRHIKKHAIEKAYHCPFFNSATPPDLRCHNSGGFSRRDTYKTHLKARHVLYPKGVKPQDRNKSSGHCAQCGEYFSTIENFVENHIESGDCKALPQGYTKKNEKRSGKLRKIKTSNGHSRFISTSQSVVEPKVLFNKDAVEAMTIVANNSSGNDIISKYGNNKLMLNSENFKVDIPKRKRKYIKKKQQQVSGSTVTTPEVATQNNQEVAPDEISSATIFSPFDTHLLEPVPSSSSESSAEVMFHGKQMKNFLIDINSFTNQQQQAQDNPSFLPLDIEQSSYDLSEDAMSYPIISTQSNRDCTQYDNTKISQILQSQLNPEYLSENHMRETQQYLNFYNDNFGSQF
# Experiment: PBM E-score (8-mer binding enrichment) (E-score (-0.5 to 0.5)); higher = stronger / more preferred TF binding
# Conditions: protein concentration: 200 nM; construct: GST-full length
# Experimental: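 Universal 'all 10-mer' protein binding microarrays (Agilent AMADID 015681) probed with GST-tagged S. cerevisiae TFs (full-length or DBD) made by in vitro transcription/translation (PURExpress), about 100-200 nM. Bound TF was detected with fluorescent anti-GST. Each ungapped 8-mer (which stands for itself and its reverse complement) is scored by the PBM enrichment score (E-score), a modified Wilcoxon-Mann-Whitney statistic from -0.5 to +0.5, computed with the Universal PBM Analysis Suite. Scale: above 0.35 generally sequence-specific binding.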
row,Sequence,PBM E-score
1,GCTACTGA,-0.0112
2,CCCTACAG,-0.178
3,CAATCCAA,0.0601
4,GGGCACAA,0.202
5,AGACGGCG,0.463
6,CCAATAGG,0.0256
7,CCGAGCCA,-0.0385
8,AGTGAACC,0.00324
9,CGCAGTAA,0.0664
10,AAGGGCGG,-0.0196
11,CCGCGCCC,0.279
12,TTTATAAA,0.376
13,AGCGCGGG,0.098
14,AGGCGTCA,0.172
15,CGAGCGGC,0.416
16,ATGGAGGC,-0.236
17,CCCGTCCC,-0.249
18,CGACGGCG,0.353
19,GTTAAGAA,0.0825
20,TAACGGCA,0.31
21,GCCGTTCA,0.441
22,ATCACGGC,0.351

row,Sequence,PBM E-score
1,CTTAAATC,0.0764
2,ATGCCACA,0.243
3,GCCGGCAA,0.106
4,CAAATGCC,0.227
5,CTCCTGCA,-0.244
6,ATTTCGCC,0.336
7,CTCGGCTC,0.029
8,CGTGCAAC,0.138
9,GCCGTGTA,0.473
10,ACTAACAT,0.0936
11,ACTTTTTA,0.157
12,GTGCGGGA,0.041
13,CGTAGGAA,-0.0469
14,GGCTGAAA,0.103
15,TCGCGGCA,0.346
16,CGGCCTTC,0.322
17,ACCCGAGA,-0.282
18,CTTGCTCC,-0.0209
19,AATATCGT,0.141
20,AATGTCAC,0.136
21,AAGGGCGT,0.0591
22,CAAGGCGA,0.194

row,Sequence,PBM E-score
1,ACGGCTTG,0.335
2,GGCGGGCA,0.0418
3,AACGCCGA,0.292
4,AACGGCAG,0.384
5,CGGGCACG,0.139
6,GGCTTGGA,-0.128
7,CGGGCACA,-0.106
8,GATGCGCC,0.194
9,ATAGTGCC,0.311
10,ATGCACTC,-0.0521
11,CACCCACC,-0.192
12,CACAGCCG,0.327
13,CGTGCCTA,0.184
14,AATAAGGC,0.231
15,AACCGCAC,0.0401
16,CCCCGTAG,-0.0863
17,ATCACGGG,0.00016
18,GCCGAGGC,0.357
19,ACTGGTCA,-0.105
20,ACCACTTC,-0.242
21,CAAGTGAA,0.00842
22,GACGGCTC,0.307

row,Sequence,PBM E-score
1,AGACGCGC,0.0493
2,GAACTGAC,0.0623
3,GCGTACAA,0.167
4,CAGTCGGG,-0.14
5,AGCGGCGA,0.386
6,ACCACGGC,0.327
7,CCCGGCGA,-0.0779
8,GAGCGGCA,0.44
9,CAGCACGC,0.145
10,TCGCCTCA,0.281
11,ATAGTTTG,0.121
12,CGCTAAAG,0.0823
13,CTACCCCA,-0.114
14,GGGGCGTA,-0.174
15,AAGCGGGA,-0.095
16,ATCTGCAA,-0.145
17,ACGGCTCA,0.403
18,CTCGGCAA,0.1
19,CATAGTCA,-0.195
20,AGTTTTGC,0.203
21,AAGGATGC,-0.187
22,CGTATAAA,0.319

row,Sequence,PBM E-score
1,ATAATGCG,-0.0164
2,ACTTCTGC,0.0768
3,AAAGGCTG,-0.102
4,ACGCCTAC,-0.0656
5,ACCGCAGC,-0.119
6,GTACACGA,0.136
7,TAATAGCA,-0.0461
8,TGAGATCA,0.0358
9,CGCCATAC,0.194
10,ATTTCGCG,0.177
11,CAGGCGGC,0.3
12,ACTATACC,-0.017
13,GGGCATAC,-0.00074
14,GGAACTTA,-0.0446
15,TCGTGGCA,0.102
16,AAGGAGCT,-0.235
17,CTTAGCCA,0.13
18,ATGGCATC,0.186
19,ATCTATTG,0.0947
20,AGACCCTC,-0.313
21,AGAGCTAT,-0.179
22,AACAGTCC,-0.215
